The sample as a whole holds a higher share of hits than the screen did.
IL1B secr inh: inhibitors of inflammasome signaling (IL-1 beta secretion). THP-1 LPS/ATP IL-1B secretion, AlphaLISA, 16 h; hits give low values. activity change, % at 57.5 µM. 360,000 tested, 4.7% active. AID 743279; in the data active means activity change below about -50%; inconclusive means mostly about -30% to -49%
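Secreted IL-1B measured by AlphaLISA bead assay after 16 h compound exposure of THP-1 cells; compounds (final up to 57.5 uM) added 1 h before LPS (250 ng/mL) and ATP (1.25 mM) stimulation; lower signal means less secretion.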
HT1080-NT tox: kills 2HG-producing HT-1080-NT fibrosarcoma cells; HT-1080-NT fibrosarcoma viability, CellTiter-Glo ATP luminescence, 48 h; Potency, µM (doses to about 46.1 µM), usual class: cytotoxic; 360,000 tested, 1.6% active;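 further: NT is the 2HG producing partner of a matched IDH1 knockdown line; nearly all actives have a fitted effect of over 55% in size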
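Viability by CellTiter-Glo luminescence after 48 h compound exposure at 37C of HT-1080-NT cells (750/well, RPMI, 5% FBS). % activity scaled between DMSO wells and medium-only wells, then curve-fitted and categorized by curve class.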
ALOX12 inh: ALOX12 (human) lipoxygenase inhibition; AID 1671190; 580,000 tested, 1.1% active; Potency, µM (doses to about 108 µM), usual class: inhibitors; purified 12hLO, xylenol orange hydroperoxide absorbance; P18054
Target sequence (P18054 whole entry, looked up): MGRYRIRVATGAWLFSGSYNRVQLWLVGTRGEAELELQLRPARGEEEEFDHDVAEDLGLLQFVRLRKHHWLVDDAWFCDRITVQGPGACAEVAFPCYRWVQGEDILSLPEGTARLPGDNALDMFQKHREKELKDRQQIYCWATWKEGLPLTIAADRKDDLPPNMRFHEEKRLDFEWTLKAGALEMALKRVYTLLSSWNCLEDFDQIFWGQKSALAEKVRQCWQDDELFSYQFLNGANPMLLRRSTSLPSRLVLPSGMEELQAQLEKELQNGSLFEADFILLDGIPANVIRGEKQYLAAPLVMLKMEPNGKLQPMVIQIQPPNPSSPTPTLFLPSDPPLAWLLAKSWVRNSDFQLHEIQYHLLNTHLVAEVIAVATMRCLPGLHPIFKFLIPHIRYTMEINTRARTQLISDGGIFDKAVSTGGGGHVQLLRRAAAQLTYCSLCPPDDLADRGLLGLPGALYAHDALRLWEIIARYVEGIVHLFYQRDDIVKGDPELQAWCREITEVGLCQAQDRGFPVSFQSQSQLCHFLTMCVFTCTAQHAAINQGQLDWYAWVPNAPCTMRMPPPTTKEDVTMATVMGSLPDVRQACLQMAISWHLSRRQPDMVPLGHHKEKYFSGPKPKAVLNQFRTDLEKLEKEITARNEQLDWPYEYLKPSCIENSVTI
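Purified human 12hLO (150 nM final) in 25 mM Hepes, 0.01% Triton X-100, pH 7.0 was preincubated 15 min at room temperature with compound. Then 40 uM arachidonic acid was added, 30 min. Hydroperoxide was read by Fe-XO absorbance ratio 573/405 nm.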
HT1080 IDH1KD tx: kills HT-1080 cells with IDH1 knockdown | HT-1080 IDH1 knockdown viability, ATP luminescence, 48 h | Potency, µM (top dose mostly 46.1 µM), hits mostly cytotoxic | 360,000 tested, 2% active
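% activity derives from luminescence (CellTiter-Glo), normalised to DMSO and no-cell wells. HT-1080-IDH1KD cells, 750/well, had 48 h compound exposure at 37 °C.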
DT40 TDP1 no CPT: qHTS for Inhibitors of human tyrosyl-DNA phosphodiesterase 1 (TDP1): qHTS in cells in absence of CPT; DT40 Tdp1-/- hTDP1 cells, no CPT, ATP luminescence, 48 h; Potency, µM (titrated, usually from 46.2 µM), usual class: inhibitors; 420,000 tested, 15% active; further: nearly all actives have a fitted effect of over 55% in size
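Growth kinetics read by CellTiter-Glo luminescence after ≥48 hr at 37 °C. Cells: DT40 Tdp1-/- stably carrying human TDP1, 400 per well, compound exposure in the absence of CPT (DMSO vehicle).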
TDP1 cell CPT: growth inhibition of DT40 Tdp1-/-;hTDP1 cells with camptothecin (screen for TDP1 inhibitors). Potency, µM (series often up to 46.2 µM), hits mostly inhibitors. 420,000 tested, 12% active. chicken DT40 Tdp1-/-;hTDP1 cells + 20 nM CPT, ATP luminescence, 48 h. AID 686979; further: nearly all actives have a fitted effect of over 55% in size
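Chicken DT40 Tdp1-/- cells stably complemented with human TDP1 were seeded at 400 cells/well in medium containing 20 nM camptothecin, exposed to pin-transferred compounds, and grown at 37 °C for at least 48 hr. Viability was read as ATP luminescence.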
Of the large screens only hits and unclear results are named; the others gave an inactive call; ! = not active in a repeat. Unless noted, the call rests on the fitted dose curve; in most records, active means well fitted curve in the direction sought with a large enough effect; inconclusive means small, poorly fitted or top-dose-only effect, or another doubt; inactive means no such curve, though single readings can be large; an effect the other way counts as inactive or inconclusive.

CC(Oc1ccc(Br)cc1)C(=O)Nc1cc(Cl)ccc1N1CCN(C)CC1 (stereo not given)	IL1B secr inh -86.2, HT1080-NT tox 13µM, ALOX12 inh inconclusive, HT1080 IDH1KD tx 20.6µM, DT40 TDP1 no CPT inconclusive, TDP1 cell CPT inconclusive
COC(=O)c1ccc(NC(=S)Nc2ccccn2)cc1	ALOX12 inh inconclusive, DT40 TDP1 no CPT inconclusive, TDP1 cell CPT inconclusive
CCN(CC)c1nc2ccccc2nc1C(=O)Nc1c(C)cc(C)cc1C	none (no result: IL1B secr inh, HT1080-NT tox, HT1080 IDH1KD tx, DT40 TDP1 no CPT, TDP1 cell CPT)
Cc1ccc(C2C3=C(CC(C)(C)CC3=O)N=C3c4ccccc4C(=O)C32)cc1 (stereo not given)	IL1B secr inh -53, ALOX12 inh inconclusive, HT1080 IDH1KD tx inconclusive, DT40 TDP1 no CPT 18µM, TDP1 cell CPT inconclusive
CCc1nccn(Cc2nnc(C3CC(N)C3)n2CCOC)c1=O (stereo not given)	none (no result: IL1B secr inh, HT1080-NT tox, HT1080 IDH1KD tx, DT40 TDP1 no CPT, TDP1 cell CPT)
COc1ccc(SC[C@H](Cc2ccccc2)N2CCN(C)CCC2=O)cc1	DT40 TDP1 no CPT inconclusive, TDP1 cell CPT inconclusive
Cc1nn(Cc2ccccc2Cl)c(C)c1NC(=O)c1noc(C(C)C)c1[N+](=O)[O-]	none
Cn1nc(C(C)(C)C)cc1C(=O)NCc1ccc(N2CCCC2=O)cc1	HT1080-NT tox inconclusive, HT1080 IDH1KD tx inconclusive, DT40 TDP1 no CPT 2.31µM, TDP1 cell CPT 3.26µM
O=C(C1=C(O)C(=O)N(CC2CCCO2)C1c1cccc(O)c1)c1ccco1 (stereo not given)	ALOX12 inh inconclusive
CC(=O)Nc1cc(-c2ccsc2)cn2c(-c3ccc(F)cc3)cnc12	HT1080-NT tox inconclusive, ALOX12 inh inconclusive, HT1080 IDH1KD tx inconclusive, DT40 TDP1 no CPT 18.4µM, TDP1 cell CPT 16.4µM
CN(C)c1ccc(C(=O)Nc2sc(Nc3ccccc3)nc2C(N)=O)cc1	ALOX12 inh inconclusive, DT40 TDP1 no CPT 7.3µM, TDP1 cell CPT inconclusive (no result: IL1B secr inh, HT1080-NT tox, HT1080 IDH1KD tx)
COCCc1noc(-c2ccc(N(C)Cc3ncc(C)[nH]3)nc2)n1	none (no result: IL1B secr inh, HT1080-NT tox, HT1080 IDH1KD tx, DT40 TDP1 no CPT, TDP1 cell CPT)
CCNc1c(NC(=O)c2cc(OC)cc(OC)c2)c(=O)oc2ccccc12	none (no result: IL1B secr inh, HT1080-NT tox, HT1080 IDH1KD tx, DT40 TDP1 no CPT, TDP1 cell CPT)
Cc1ccc(NC(=O)c2oc3ccc(S(=O)(=O)N4CCC5(CC4)OCCO5)cc3c2C)cc1C	DT40 TDP1 no CPT inconclusive, TDP1 cell CPT 8.2µM!
CCC(C(=O)NC1CCCC1)N(Cc1ccccc1Cl)C(=O)c1snc(C(N)=O)c1N (stereo not given)	DT40 TDP1 no CPT 13µM
Cc1cccc(-c2c3c(=O)n(C)c(=O)n(C)c3cn2-c2ccc(O)cc2)c1	ALOX12 inh inconclusive, DT40 TDP1 no CPT inconclusive, TDP1 cell CPT inconclusive
CCOc1ccc2c(c1)c(N=NC(N)=S)c(O)n2C	ALOX12 inh 5.01µM
O=C(NNc1c2ccccc2nc2ccccc12)c1ccc(O)cc1	DT40 TDP1 no CPT inconclusive, TDP1 cell CPT 13µM
CCOc1cc(N2CCOCC2)c(OCC)cc1NC(=O)CN1C(=O)NC(Cc2ccccc2)C1=O (stereo not given)	none
CCN1CCC(N(Cc2ccc3c(c2)OCO3)C(=O)Nc2cc(F)ccc2F)CC1	DT40 TDP1 no CPT inconclusive (no result: IL1B secr inh, HT1080-NT tox, HT1080 IDH1KD tx)
CCOc1cc(/C=N/O)ccc1OCc1ccc([N+](=O)[O-])cc1	TDP1 cell CPT inconclusive
O=C(NNc1nc2ccc(F)cc2s1)c1cccc(F)c1	HT1080-NT tox inconclusive, ALOX12 inh inconclusive, HT1080 IDH1KD tx 15µM, DT40 TDP1 no CPT inconclusive, TDP1 cell CPT 12µM
CCCn1nc(C(=O)N(Cc2ccc3c(c2)OCO3)C2CCCC2)c2ccccc2c1=O	none (no result: IL1B secr inh, HT1080-NT tox, HT1080 IDH1KD tx, DT40 TDP1 no CPT, TDP1 cell CPT)
CC(C)(C)[C@H]1COC(=O)[C@H](Cc2ccc(F)cc2)CC/C=C/C[C@@H](CC(=O)N[C@H](CO)Cc2ccccc2)C(=O)N1	ALOX12 inh inconclusive, DT40 TDP1 no CPT 21µM, TDP1 cell CPT inconclusive
Cc1ccccc1OCC(=O)OCC(=O)Nc1ccc(Cl)cn1	none
O=C(CCn1nc(-c2ccccc2)c2ccccc2c1=O)NCc1ccccc1	none (no result: IL1B secr inh, HT1080-NT tox, HT1080 IDH1KD tx, DT40 TDP1 no CPT, TDP1 cell CPT)
Cc1ccc(S(=O)(=O)NCCn2c(C)cnc2C2CCC2)c(C)c1	none (no result: IL1B secr inh, HT1080-NT tox, HT1080 IDH1KD tx, DT40 TDP1 no CPT, TDP1 cell CPT)
O=C(Nc1ccc2[nH]cc(C(C(=O)O)N3CCCCC3)c2c1)c1ccccc1 (stereo not given)	none (no result: IL1B secr inh, HT1080-NT tox, HT1080 IDH1KD tx, DT40 TDP1 no CPT, TDP1 cell CPT)
CC(=O)c1cc2c(cc1NC(=O)CN1Cc3ccccc3C1=O)OCO2	none
C[C@H]1CN=C(Nc2ccccc2)N1CCCC1CCCCC1	IL1B secr inh inconclusive, DT40 TDP1 no CPT inconclusive, TDP1 cell CPT inconclusive
Cn1c(=O)cnc2cnc(OCc3ccccc3)nc21	ALOX12 inh inconclusive (no result: IL1B secr inh, HT1080-NT tox, HT1080 IDH1KD tx)
Cn1c(=O)c2cc(S(=O)(=O)Nc3cc(C(=O)O)cc(C(=O)O)c3)ccc2n(C)c1=O	none
